Pf Dd2 growth – qHTS Primary assay for Inhibitors of Plasmodium falciparum Dd2 growth in vitro. P. falciparum Dd2 growth, SYBR Green, 72 h. Potency, µM (highest dose often 28.9 µM), hits mostly inhibitors. hit rate 4.3% among 120,000. AID 1347417, 2020; active = well fitted inhibition curve with a large enough effect; note: nearly all actives have a fitted effect of over 65% in size
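Readout: SYBR Green fluorescence, 485 nm excitation, 535 nm emission, after ~16 h lysis at 37C. Before that, Dd2-infected red cells (2.5% hematocrit) grew 72 h with compound, 29 uM top final concentration.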
Numbers stand for hits; [ ] = remark or other dose. Shown is part of a subset that was picked to be rich in hits.

What do the screens show for `O=C(CC1CCN(C(=O)C2CCC2)C1)NCc1ccccc1` (stereo not drawn)?
Pf Dd2 growth: inactive

What do the screens show for `C=CCNC(=O)CCc1c(C)nn(-c2ccc(F)cc2)c1Oc1ccccc1`?
Pf Dd2 growth: 7.94µM

How did COc1ccc(N2Cc3c(NCc4ccc5c(c4)OCO5)ncnc3N(C)CC2=O)cc1 do in these assays?
Pf Dd2 growth: inactive

How did COc1cc2c(cc1Cn1cc(-c3nccn3C)nn1)CCC2 do in these assays?
Pf Dd2 growth: inactive

What do the screens show for `COc1ccc(-c2nc3cc(C)ccc3cc2CN2CCC[C@@H]2C(N)=O)cc1OC`?
Pf Dd2 growth: inactive

How did CCCN(CCO)C(=O)CC1C(=O)NCCN1C1Cc2ccccc2C1 (stereo not drawn) do in these assays?
Pf Dd2 growth: inactive

How did COc1cccc(CC(=O)N2CCCn3nc(C)c(-c4ccccc4Oc4ccccc4)c32)c1 do in these assays?
Pf Dd2 growth: 13µM

How did CN1CCN(c2nc3c(c(=O)[nH]2)CCN(Cc2cccnc2)CC3)CC1 do in these assays?
Pf Dd2 growth: inactive[5.79 µM]

What do the screens show for `COC(=O)c1ccc([C@@H]2Nc3c(OC)ccc(C)c3[C@@H]3C=CC[C@@H]32)cc1`?
Pf Dd2 growth: 3.16µM

Results for O=C1NC2(CN(C(=O)Cc3ccccc3)C2)Oc2ccccc21 ?
Pf Dd2 growth: inactive

Results for COc1cc(OC)cc(-c2cc3nc(C)c(CCC(=O)Nc4ccccc4OC)c(C)n3n2)c1 ?
Pf Dd2 growth: inactive

Results for COc1ccc(C2(C(=O)N3CCC(C(=O)N4CCCCCCNC(=O)CC4)CC3)CC2)cc1 ?
Pf Dd2 growth: inactive

What do the screens show for `COC(=O)[C@@H](C)NC(=O)[C@H]1CN(S(=O)(=O)c2ccccc2)CCN1C(=O)N1CCOCC1`?
Pf Dd2 growth: inactive

What do the screens show for `CN(C)c1cccc(C(=O)N2CCC3(CC2)NC(=O)N(c2cccc(Cl)c2)N3)c1`?
Pf Dd2 growth: inactive

What do the screens show for `Fc1ccc(CNCc2cccnc2N2CCN(c3ccccn3)CC2)cc1F`?
Pf Dd2 growth: 5µM

What do the screens show for `Cc1nc(C)c(C(=O)N2CCC3(CC2)CC(N2CCOCC2)CCO3)s1` (stereo not drawn)?
Pf Dd2 growth: inactive

Results for Cc1cnc(C2CC2)n1CCNS(=O)(=O)c1ccccc1F ?
Pf Dd2 growth: inactive

What do the screens show for `CC(=O)NC[C@H]1O[C@H](Cc2cc(-c3ccc(F)cc3)on2)CC[C@@H]1O`?
Pf Dd2 growth: inactive

What do the screens show for `CN1C(=O)CO[C@H]2CN(Cc3ncc[nH]3)C[C@H]21`?
Pf Dd2 growth: inactive

Results for COC1CCC(C(=O)N2CCc3c(n(CCOc4ccccc4)n(-c4ccccc4)c3=O)C2)CC1 (stereo not drawn) ?
Pf Dd2 growth: inactive

What do the screens show for `COc1ccc(-c2nn(C)c3sc(C(=O)Nc4cccc(F)c4)cc23)cc1OC`?
Pf Dd2 growth: 2.51µM

How did COc1cccc(CNC(=O)c2ccc(Cn3c(SCc4ccccc4)nc4cccnc43)cc2)c1 do in these assays?
Pf Dd2 growth: 10µM

Results for Cc1ccn2c(C(=O)NCc3cccnc3N3CCN(C)CC3)c(C)nc2c1 ?
Pf Dd2 growth: inactive

What do the screens show for `C=CCNC(=O)CCc1c(C)nn(-c2ccccc2)c1Oc1ccccc1`?
Pf Dd2 growth: inactive

What do the screens show for `COc1cccc(OCc2nc3c(n2Cc2ccccc2)C(=O)N(CCOc2ccccc2)CCN3)c1`?
Pf Dd2 growth: inactive

What do the screens show for `COCc1cccc(-c2ccc3c(n2)c(=O)ncn3Cc2ccccc2)c1`?
Pf Dd2 growth: inactive

Results for CCCC(=O)Nc1cc(C)c(O)c(-c2nc3ncccc3o2)c1 ?
Pf Dd2 growth: inactive

What do the screens show for `Cc1nc2c(c(NC3CC3)n1)CCN(C(=O)CCc1ccncc1)CC2`?
Pf Dd2 growth: inactive

Results for Cc1nn2c(c1-c1ccccc1C(C)C)N(C(=O)Cc1ccc(O)cc1)CCC2 ?
Pf Dd2 growth: inactive

How did COCC(=O)N1CC(C(=O)Nc2ccccn2)C2(CCOCC2)C1 (stereo not drawn) do in these assays?
Pf Dd2 growth: inactive

What do the screens show for `COc1cccc(C(=O)NC2CCN(c3cc(-c4ccccc4)[nH]n3)CC2)c1OC`?
Pf Dd2 growth: inactive

What do the screens show for `Cc1ccc(CNC(=O)c2c(Nc3c(C)cccc3C)sc(C(=O)c3ccccc3)c2N)cc1`?
Pf Dd2 growth: inactive

Results for CCc1cccc2c(C(CC(=O)NCCOC)c3ccc(OC)c(OC)c3)c[nH]c12 (stereo not drawn) ?
Pf Dd2 growth: inactive

How did O=C(Cc1ccc(Cl)cc1)NCc1nnc2cc(-c3nc(C4CC4)no3)ccn12 do in these assays?
Pf Dd2 growth: 0.45µM

What do the screens show for `CCn1ccc(C(=O)N2C[C@@H](Oc3cccnc3)C[C@H]2C(=O)N2CCOCC2)n1`?
Pf Dd2 growth: inactive

Results for Cc1ccc(-n2ncc(C(=O)N3CCN(C(=O)c4ccco4)CC3)c2C2CCN(C(=O)OC(C)(C)C)CC2)cc1 ?
Pf Dd2 growth: inactive

Results for O=C(NC1CCOC2(CCOCC2)C1)c1csc(Cc2ccccc2)n1 (stereo not drawn) ?
Pf Dd2 growth: inactive

Bioassay records (PubChem)
